This is part of a sample that, as a whole, favours compounds with a hit. Of some 79,000 tested, about 15% had one in any assay. Unmarked numbers belong to inactive results. Rule as the data show it: active = growth inhibition above about 70%; inactive = the rest.
Assay: NCI Yeast Anticancer Drug Screen. Data for the rad50 strain (AID 155);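 also: 0% = growth of vehicle-only cultures of the same strain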
Details: S. cerevisiae rad50 strain growth inhibition; at 50.0 µM; active compounds read high
In short: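 Inhibition values express reduced yeast growth in compound-treated cultures relative to vehicle-treated controls.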

**Q.** With `CCOc1cccc(C=Nc2ccccc2SSc2ccccc2N=Cc2cccc(OCC)c2O)c1O` as the molecule, how does the growth inhibition read?
**A.** The growth inhibition was 42.2%.

**Q.** For `c1csc(NC(Nc2nccs2)C23CC4CC(CC(C4)C2)C3)n1`, which growth inhibition is on record?
**A.** Its growth inhibition is 28.1%.

**Q.** With `O=C1C(Cc2ccc(O)cc2)NC(=S)N1c1ccccc1` (stereo not given) as the molecule, how does the growth inhibition read?
**A.** Its growth inhibition is 0.6%.

**Q.** For `CO/N=C1\C(O)CC2C(C)(CCC3C2(C)CCC2(C)C4CC(C)(C)CCC4(C)CCC32C)C1C` (stereo not given), which growth inhibition is on record?
**A.** The growth inhibition was 1.9%.

**Q.** With `CCOc1cn(C2OC(CO)C(O)C2O)c(=O)[nH]c1=O` (stereo not given) as the molecule, how does the growth inhibition read?
**A.** Its growth inhibition is -33.9%.

**Q.** With `OCC1CCN(CCOCc2ccccc2)C1` (stereo not given) as the molecule, how does the growth inhibition read?
**A.** Its growth inhibition is 9.25%.

**Q.** For `Cc1cc(C(C)(C)C)ccc1S(=O)(=O)/C=C/c1ccccc1`, which growth inhibition is on record?
**A.** The growth inhibition was -18.6%.

**Q.** Which growth inhibition does the source give for `N#CC1C=CN(Cc2ccccc2)C=C1C(=O)c1ccccc1` (stereo not given) here?
**A.** Its growth inhibition is -1.5%.

**Q.** For `CC1=NN(C(=O)c2ccc(Cl)cc2)C(=O)C1N=Nc1ccc(S(=O)(=O)Nc2ccccn2)cc1` (stereo not given), which growth inhibition is on record?
**A.** The growth inhibition was -0.85%.

**Q.** With `CCCCCCCCCCCCCCCCOc1ccc(N)cc1` as the molecule, how does the growth inhibition read?
**A.** Its growth inhibition is 11.7%.

**Q.** Which growth inhibition does the source give for `O=S1(=O)C2C=CC1CCCC2` here?
**A.** Its growth inhibition is 3.35%.

**Q.** Which growth inhibition does the source give for `Cn1ncc2c(N)nc(NCCO)nc21` here?
**A.** The growth inhibition was 1.1%.

**Q.** With `O=CC(O)C(O)C(O)C(O)COC1OC(CO)C(O)C(O)C1O` (stereo not given) as the molecule, how does the growth inhibition read?
**A.** The growth inhibition was 22.6%.

**Q.** For `CC(O)CNCC(C)(C)N` (stereo not given), which growth inhibition is on record?
**A.** The growth inhibition was -4.6%.

**Q.** With `CC(=O)OCC(OC(C)=O)C(OC(C)=O)C(/C=C/N=[N+]([O-])c1ccccc1)OC(C)=O` (stereo not given) as the molecule, how does the growth inhibition read?
**A.** Its growth inhibition is 49%.

**Q.** For `O=C(/C=C/c1ccco1)CCN1CCOCC1`, which growth inhibition is on record?
**A.** Its growth inhibition is 8.15%.

**Q.** For `CC1CC2C3(C1)CC(C(=O)OC3=O)C2(C)C` (stereo not given), which growth inhibition is on record?
**A.** The growth inhibition was -3.4%.

**Q.** Which growth inhibition does the source give for `CCOC(=O)c1ccc(-c2cccs2)[nH]1` here?
**A.** Its growth inhibition is -35.3%.

**Q.** Which growth inhibition does the source give for `CS(=O)(=O)ON1C(=O)c2ccccc2C1=O` here?
**A.** The growth inhibition was 9.9%.

**Q.** Which growth inhibition does the source give for `O=C(Nc1cc(-c2ccccc2)[nH]n1)c1ccccc1Cl` here?
**A.** The growth inhibition was 22.1%.

**Q.** Which growth inhibition does the source give for `C1=CCc2cc3c(cc2=C1)C=c1ccccc1=3` here?
**A.** The growth inhibition was -12.3%.

**Q.** For `CCCNC(=O)Nc1ccc2c(c1)Cc1cc([N+](=O)[O-])ccc1-2`, which growth inhibition is on record?
**A.** Its growth inhibition is -12.2%.

**Q.** Which growth inhibition does the source give for `CCCCCC(=C/c1ccccc1)/C=N/N1CCN(/N=C/C(=C/c2ccccc2)CCCCC)CC1` here?
**A.** The growth inhibition was 32.1%.

**Q.** For `CCc1cccc(CC)c1NC1=CC(=O)C(=O)c2ccccc21`, which growth inhibition is on record?
**A.** The growth inhibition was 22.4%.

**Q.** For `COc1ccc(CNc2ccccc2C(=O)O)cc1OC`, which growth inhibition is on record?
**A.** Its growth inhibition is 11.2%.

**Q.** Which growth inhibition does the source give for `Brc1nc(-[n+]2ccccc2)[n-]c1Br` here?
**A.** Its growth inhibition is -0.75%.

**Q.** For `COC(=O)C(N)CSc1ccc([N+](=O)[O-])cc1[N+](=O)[O-]` (stereo not given), which growth inhibition is on record?
**A.** The growth inhibition was 37.5%.

**Q.** Which growth inhibition does the source give for `Oc1cc2cc(-c3ccccc3)[nH]c2c2ccccc12` here?
**A.** The growth inhibition was -11.1%.

**Q.** With `CCCCS/C=C\C(=O)OCC` as the molecule, how does the growth inhibition read?
**A.** The growth inhibition was 18.9%.

**Q.** For `CCOC(=O)c1c2cccccc-2nc1Nc1cccc2c(C)ccnc12`, which growth inhibition is on record?
**A.** Its growth inhibition is 11.7%.

**Q.** With `CC1=NN(C(=O)c2ccncc2)C(=O)C1N=Nc1ccc(F)cc1` (stereo not given) as the molecule, how does the growth inhibition read?
**A.** Its growth inhibition is -4.65%.

**Q.** With `CCOC(=O)c1ccc(NC(=O)CCCCl)cc1` as the molecule, how does the growth inhibition read?
**A.** Its growth inhibition is 6.15%.

**Q.** For `Cc1[nH]c(=O)[nH]c(=O)c1/C=C/C(=O)NC(CO)CS(=O)CS(C)=O` (stereo not given), which growth inhibition is on record?
**A.** The growth inhibition was 3.85%.

**Q.** For `C[N+]12C=CC=C1C(N1CCCC1)c1sc(-c3ccc(Cl)cc3)cc12` (stereo not given), which growth inhibition is on record?
**A.** Its growth inhibition is 7.9%.

**Q.** With `Cc1nc(N=C(N)N)nc2ccccc12` as the molecule, how does the growth inhibition read?
**A.** The growth inhibition was 3.4%.

**Q.** For `N#CCOS(=O)(=O)O`, which growth inhibition is on record?
**A.** Its growth inhibition is -0.6%.

**Q.** Which growth inhibition does the source give for `Nc1ncccc1C(=O)O` here?
**A.** Its growth inhibition is 2.55%.

**Q.** With `CN(C)CCNC(=O)c1cccc2nc3c(C(=O)NCCN(C)C)cccc3nc12` as the molecule, how does the growth inhibition read?
**A.** Its growth inhibition is -11.7%.

**Q.** For `COc1ccc2c(C(=O)O)cc3c4ccccc4ncc3c2c1`, which growth inhibition is on record?
**A.** The growth inhibition was 9.4%.

**Q.** With `CC(C)COP(C)(=O)C(N)(C(F)(F)F)C(F)(F)F` (stereo not given) as the molecule, how does the growth inhibition read?
**A.** Its growth inhibition is 10.9%.
